From PubChem BioAssay (NCATS)
Values joined by “and” are separate entries in the source; they are usually repeats but may differ in a detail not shown here. Equal values may be shown once. Inconclusive results are not listed. Entries that show only a call come without a potency. A structure can be active in one record and inactive in another. Active and inactive are the calls of the source. Unless noted, the call rests on the fitted dose curve; in most records, active means well fitted curve in the direction sought with a large enough effect; inconclusive means small, poorly fitted or top-dose-only effect, or another doubt; inactive means no such curve, though single readings can be large; an effect the other way counts as inactive or inconclusive.

Experiments:
[1] = qHTS for Inhibitors of Plasmodium falciparum (DD2) proliferation (AID 504314);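 further: parasite DNA measured by SYBR Green fluorescence after red cell lysis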
How it was run: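 Parasite proliferation measured as SYBR Green signal from Plasmodium DNA, mature erythrocytes lacking DNA. 72 h incubation, 37C; activity scaled between vehicle and 0.29 uM artemisinin, with correction from vehicle-only plates.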

[2] = qHTS for Inhibitors of Plasmodium falciparum (GB4) proliferation (AID 504315); further: nearly all actives have a fitted effect of over 50% in size; further: potency means the concentration at half of the fitted maximal effect
How it was run: (§1)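 Parasite growth measured as SYBR Green DNA fluorescence (ex 485, em 535 nm) after overnight lysis following 72 h culture at 37 °C, 0.3% parasitemia, 2.5% hematocrit. Values normalized against DMSO and 0.29 uM artemisinin controls, with plate-stack correction.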

[3] = qHTS for Inhibitors of Plasmodium falciparum (7G8) proliferation (AID 504316); further: nearly all actives have a fitted effect of over 65% in size; further: potency means the concentration at half of the fitted maximal effect
How it was run: as §1

[4] = qHTS for Inhibitors of Plasmodium falciparum (HB3) proliferation (AID 504318); further: nearly all actives have a fitted effect of over 60% in size; further: potency means the concentration at half of the fitted maximal effect
How it was run: as §1

[5] = biological target: Atrial natriuretic peptide receptor 1 (Homo sapiens) (UniProt P16066); experiment: Natriuretic polypeptide receptor (hNpr1) antagonism - Pilot CMLD screen (AID 1347052; calls by dose curve;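 further: cGMP level read as GloSensor luciferase luminescence after agonist stimulation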; further: potency means the concentration at half of the fitted maximal effect)
[6] = qHTS for Inhibitors of Plasmodium falciparum (CP250) proliferation (AID 504320)
How it was run: as §1

Sequence of Atrial natriuretic peptide receptor 1 (Homo sapiens) (P16066 whole entry, looked up): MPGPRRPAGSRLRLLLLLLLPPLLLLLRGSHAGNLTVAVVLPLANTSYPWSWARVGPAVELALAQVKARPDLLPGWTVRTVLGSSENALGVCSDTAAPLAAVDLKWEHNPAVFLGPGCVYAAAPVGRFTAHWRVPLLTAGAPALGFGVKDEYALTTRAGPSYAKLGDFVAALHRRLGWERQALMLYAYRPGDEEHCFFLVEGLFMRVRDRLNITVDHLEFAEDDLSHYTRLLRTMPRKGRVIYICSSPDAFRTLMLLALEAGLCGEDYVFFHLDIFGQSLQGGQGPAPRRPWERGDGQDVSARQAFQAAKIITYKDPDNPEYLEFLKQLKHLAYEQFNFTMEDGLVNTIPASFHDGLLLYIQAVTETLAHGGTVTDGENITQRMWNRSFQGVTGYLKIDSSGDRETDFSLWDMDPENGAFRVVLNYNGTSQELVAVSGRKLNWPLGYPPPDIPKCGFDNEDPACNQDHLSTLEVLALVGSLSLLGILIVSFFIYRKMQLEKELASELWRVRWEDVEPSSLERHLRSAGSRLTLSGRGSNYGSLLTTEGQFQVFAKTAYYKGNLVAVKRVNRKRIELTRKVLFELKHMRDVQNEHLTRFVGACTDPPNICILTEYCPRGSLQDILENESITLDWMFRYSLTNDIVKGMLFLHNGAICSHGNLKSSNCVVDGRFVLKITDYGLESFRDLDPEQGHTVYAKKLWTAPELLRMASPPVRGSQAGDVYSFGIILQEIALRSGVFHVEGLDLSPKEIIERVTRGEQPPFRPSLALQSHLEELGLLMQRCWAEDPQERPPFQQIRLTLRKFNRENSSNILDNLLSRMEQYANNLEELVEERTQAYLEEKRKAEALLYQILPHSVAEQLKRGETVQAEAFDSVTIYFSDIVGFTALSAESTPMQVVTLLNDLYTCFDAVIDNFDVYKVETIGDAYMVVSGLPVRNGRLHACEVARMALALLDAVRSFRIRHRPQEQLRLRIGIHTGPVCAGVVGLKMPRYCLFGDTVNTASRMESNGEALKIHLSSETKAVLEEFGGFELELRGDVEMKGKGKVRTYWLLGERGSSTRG

| SMILES | Potency [1] | Potency [2] | Potency [3] | Potency [4] | Potency [5] | Potency [6] |
| --- | --- | --- | --- | --- | --- | --- |
| CC[C@@H](c1ccccc1)n1c(=O)n2n(c1=O)[C@H]1[C@H](O)[C@@H]3O[C@H]3C(=NOCc3ccccc3)[C@H]1CC2 | inactive | inactive | inactive | inactive | inactive |  |
| COc1ccc2c(c1)O[C@H](c1ccc3c(c1)OCO3)[C@@H](OC(=O)NCc1ccc3c(c1)OCO3)C2=O | inactive | inactive | inactive | inactive | inactive | inactive |
| O=C1CCC=C1C(O)CCc1ccccc1 (stereo unspecified) | inactive | inactive | inactive | inactive | inactive | inactive |
| COC(=O)C=C[C@H]1c2ccccc2[C@@H](OC)[C@@H]1C | inactive | inactive | inactive | inactive | inactive | inactive |
| CC(=O)OC[C@H]1O[C@H](CCON=C(C)CCC(=O)OC[C@H]2O[C@H](C#Cc3ccccc3)C=C[C@H]2Oc2ccc(C)cc2)C=C[C@H]1OC(C)=O | inactive | inactive | inactive | inactive | inactive | inactive |
| CCCCCCCC#Cc1ccccc1C=NS(=O)c1ccc(C)cc1 (stereo unspecified) | inactive | inactive | inactive | inactive | inactive | inactive |
| C=CCOC(=O)N[C@H](C[N+](=O)[O-])c1ccccc1 | inactive | inactive | inactive | inactive | inactive | inactive |
| CCOC(=O)CN1C(=O)[C@]2(OCCC=C[C@@H]2C)c2c(Br)cccc21 | inactive | inactive | inactive | inactive | inactive | inactive |
| C=CCNC(=O)N1C2=NC(C(=O)OC)=C(C(=O)OC)[C@@H]3N(C)c4ccccc4[C@]23C[C@H]1CO | inactive | inactive and 1.9 µM (active) | inactive and 1.69 µM (active) | inactive and 2.94 µM (active) | inactive | inactive |
| COc1ccc(-c2nc(-c3ccccc3)oc2Nc2c(C)cccc2C)cc1 | inactive | inactive | inactive | inactive | inactive | inactive |
| COC(=O)NC(c1ccc2c(c1)OCO2)C(C(=O)OC)C(=O)OC (stereo unspecified) | inactive | inactive | inactive | inactive | inactive | inactive |
| COC(=O)c1cc(C(=O)OC)n2ccc3cc(OC)c(OC)cc3c12 | inactive | inactive | inactive | inactive | 531 nM (active) | inactive |
| CC1(OC(=O)C2CCCC2)C(=O)C=C2C=C(c3ccsc3)N(CCc3ccccn3)C=C2C1=O (stereo unspecified) | inactive | inactive | inactive | inactive | inactive | inactive |
| O=C1[C@H]2[C@@H]3[C@@H](O)[C@H](O)CC(=NOCc4ccccc4)[C@@H]3CC[C@H]2C(=O)N1c1ccc(F)cc1F | inactive | inactive | inactive | inactive | inactive | inactive |
| C=CCCN1C(=O)NC(c2ccccc2)C(C(C)=O)=C1C (stereo unspecified) | inactive | inactive | inactive | inactive | inactive | inactive |
| COC(=O)CC=C[C@H](C)[C@@H](NC(=O)C(F)(F)F)c1ccccc1Br | inactive | inactive | inactive | inactive | inactive | inactive |
| COC(=O)c1c(C(=O)OC)c2c3ccccc3cc(-c3ccccc3)n2c1C(=O)OC | inactive | inactive | inactive | inactive | inactive | inactive |
| COC(=O)NC(C(=O)OC)(C(=O)OC)c1ccccc1 | inactive | inactive | inactive | inactive | inactive | inactive |
| C[C@@H]1C=CCCO[C@]12C(=O)Nc1ccccc12 | inactive | inactive | inactive | inactive | inactive | inactive |
| CCN(CC)CCCN=C1NC(c2cccc(C(F)(F)F)c2)C(C(=O)OC)=C(C)N1CC (stereo unspecified) | inactive | inactive | inactive | inactive | inactive | inactive |
| C=CC1=C2C=C(C3CC3)N(CCOC)C=C2C(=O)C(C)(OC(=O)c2ccco2)C1=O (stereo unspecified) | inactive | inactive | inactive | inactive | inactive | inactive |
| CCOC(=O)CN1C(=O)N(CC)C(C)=C(C(=O)OC)C1c1ccccc1 (stereo unspecified) | inactive | inactive | inactive | inactive | inactive | inactive |
| CCN1C(=O)[C@@H]2[C@H]3[C@H](O)[C@H](O)CC(=NOC[C@@H](O)[C@H]4O[C@@H]5OC(C)(C)O[C@H]5[C@@H]4O)[C@@H]3CC[C@H]2C1=O | inactive | inactive | inactive | inactive | inactive | inactive |
| C=C(C)C(O)C=Cc1ccc(Br)cc1 (stereo unspecified) | inactive | inactive | inactive | inactive | inactive | inactive |
| COC(=O)C1=C(C(=O)OC)[C@@H]2N(C)c3ccccc3[C@@]23CCC(=O)N(Cc2ccco2)C3=N1 | inactive | inactive | inactive | inactive | inactive | inactive |
| COC(=O)CC=C[C@@H](C)[C@@H](C=NOCC[C@@H]1C=C[C@H](OC(C)=O)[C@@H](COC(C)=O)O1)NS(=O)(=O)c1ccc(C)cc1 | inactive | inactive | inactive | inactive | inactive | inactive |

| SMILES | Potency [1] | Potency [2] | Potency [3] | Potency [4] | Potency [5] | Potency [6] |
| --- | --- | --- | --- | --- | --- | --- |
| COC(=O)C1=C(C)N(Cc2ccccc2)C(=S)NC1c1ccc(Br)cc1 (stereo unspecified) | inactive | inactive | inactive | inactive | inactive | inactive |
| C#CCNC(=O)[C@H]1C=C(OC)C(=O)C[C@H](c2ccccc2)[C@H]1C | inactive | inactive | inactive | inactive | inactive | inactive |
| O=C(NN=C1C[C@@H](O)[C@H](O)[C@H]2[C@@H]3C(=O)N(C4CCCCC4)C(=O)[C@@H]3CC[C@H]12)OCc1ccccc1 | inactive | inactive | inactive | inactive | inactive | inactive |
| C=C(C)CO[C@H]1C=C[C@@H](c2ccccc2)O[C@H]1CO | inactive | inactive | inactive | inactive | inactive | inactive |
| COCCN1C(=NCCc2cccnc2)NC(c2ccccc2)C(C(=O)OC)=C1C (stereo unspecified) | inactive | inactive | inactive | inactive | inactive | inactive |
| COC(=O)C(C(C)=O)[C@@H](NC(=O)OC(C)(C)C)c1ccccc1 (stereo partly specified) | inactive | inactive | inactive | inactive | inactive | inactive |
| CCOC(=O)CN1C(=O)NC(c2cccc(F)c2)C(C(C)=O)=C1C (stereo unspecified) | inactive | inactive | inactive | inactive | inactive | inactive |
| COC(=O)C1=C(C(=O)OC)[C@@H]2N(C)c3ccc(OC)cc3[C@@]23C[C@@H](C(=O)OC)N(C(=O)c2cc(C)oc2C)C3=N1 | inactive | inactive | inactive | inactive | inactive | inactive |
| Cc1cc(F)ccc1O[C@H]1C=C[C@@H](c2ccc3c(c2)OCO3)O[C@H]1CO | inactive | inactive | inactive | inactive | inactive | inactive |
| CC(=O)C1=CN(CCC=Cc2ccccc2)C(=O)NC1c1ccccc1 (stereo unspecified) | inactive | inactive | inactive | inactive | inactive | inactive |
| CC=COC(=O)N[C@@H](c1ccccc1)[C@]1(C(=O)OC)CCCC1=O | inactive | inactive | inactive | inactive | inactive | inactive |
| COC(=O)[C@H]1[C@@H](c2cccc(C(F)(F)F)c2)NC(=O)N(Cc2ccccc2)[C@@H]1C | inactive | inactive | inactive | inactive | inactive | inactive |
| COC(=O)C1=C(C(=O)OC)[C@@H]2N(C)c3ccc(OC)cc3[C@@]23C[C@@H](C(=O)OC)N(C(=O)c2cccs2)C3=N1 | inactive | inactive | inactive | inactive | inactive | inactive |
| CCN1C(=NCCc2cccnc2)NC(c2ccccc2)C(C(=O)OC)=C1C (stereo unspecified) | inactive | inactive | inactive | inactive | inactive | inactive |
| O=C(NN=C1C[C@@H](O)[C@H](O)[C@H]2[C@@H]3C(=O)N(c4cccc(Oc5ccccc5)c4)C(=O)[C@@H]3CC[C@H]12)OCc1ccccc1 | inactive | inactive | inactive | inactive | inactive | inactive |
| COc1ccc([C@]23Cc4cc(OC)c(OC)cc4[C@H](O2)C2=C(CC4(CCCCC4)OC2=O)O3)cc1 | inactive | inactive | inactive | inactive | inactive | inactive |
| CO[C@H](c1ccccc1Br)[C@H](C)C=CCCO | inactive | inactive | inactive | inactive | inactive | inactive |
| COC(=O)[C@H]1O[C@@H](c2cc(OC)c(C)c(OC)c2OCc2ccccc2)[C@H](C)[C@H]2O[C@@]12C | inactive | inactive | inactive | inactive | inactive | inactive |
| COc1ccc2c(c1)C(=O)[C@@H](OC(=O)NS(=O)(=O)c1ccc(F)cc1)[C@H](c1ccc(OC)c(Br)c1)O2 | inactive | inactive | inactive | inactive | inactive | inactive |
| C=CCOC(=O)N[C@H](c1ccccc1)C(C(C)=O)C(C)=O | inactive | inactive | inactive | inactive | inactive | inactive |
| CC=COC(=O)N[C@@H](c1ccccc1)[C@]1(C(C)=O)CCCC1=O | inactive | inactive | inactive | inactive | inactive | inactive |
| COC(=O)CCCC1=CC2=C(c3ccccc3)C(=O)C(C)(OC(=O)C3CCCC3)C(=O)C2=CN1Cc1ccco1 (stereo unspecified) | inactive | inactive | inactive | inactive | inactive | inactive |
| COc1ccc2c(c1)O[C@@H](c1cccc(C(F)(F)F)c1)[C@H](O)C2=O | inactive | inactive | inactive | inactive | inactive | inactive |
| COCCN1C(=O)NC(c2ccccc2)C(C(=O)OC)=C1C (stereo unspecified) | inactive | inactive | inactive | inactive | inactive | inactive |
| C[C@H]1Cc2c(-c3ccccc3)nc3c(c2CO1)CN(C(=O)Cc1cccs1)CC3 | inactive | inactive | inactive | inactive | inactive | inactive |
| COc1cccc2c1C1(CCCCC1)CC2NC(=O)C(F)(F)F (stereo unspecified) | inactive | inactive | inactive | inactive | inactive | inactive |
